Many of the other results were omitted from the sample, so hits are more common in it than they were.
ROS inducer: inducers of reactive oxygen species in cancer cells; U2OS ROS induction, H2DCF-DA fluorescence; ROS induction (% of piperlongumine), % at 10 µM; 46,000 tested, 2% active; AID 624156; in the data active = ROS induction above about 79%, passing the limit was not always enough
Large screens that a line does not name were inactive.

C=C1C(=O)O[C@H]2[C@H]1[C@@H](OC(=O)C(C)(O)CCl)C(OC(C)=O)/C(C(=O)OC)=C\CC[C@@]1(C)O[C@H]21 (stereo partly specified)	none
C=CCSc1nnc2n(-c3ccccc3)c(=O)c3c(C)c(C)sc3n12	none
C[C@@H]1CN([C@@H](C)CO)C(=O)c2cccc(NC(=O)CCCCCC(=O)Nc3ccccc3N)c2O[C@H]1CN(C)CC1CC1	none
Cc1ccc(S(=O)(=O)Nc2cccc3c2O[C@H](CN(C)Cc2ccc(Oc4ccccc4)cc2)[C@H](C)CN([C@H](C)CO)C3=O)cc1	ROS inducer 125
Cn1c(CSCC(=O)Nc2ccccc2)nnc1SCc1ccc(Cl)cc1	none
CCOc1ccc(CCNC(=O)c2c(-n3cccc3)sc(C)c2C)cc1OCC	none
COc1ccc(CN(C)C[C@@H]2OCCCC[C@@H](C)Oc3ccc(NS(=O)(=O)c4ccc(F)cc4)cc3C(=O)N([C@H](C)CO)C[C@@H]2C)cc1	none
C[C@@H]1CN([C@@H](C)CO)C(=O)CCCn2nncc2CO[C@@H]1CN(C)C(=O)Nc1ccc(N2CCCCC2)cc1	ROS inducer 82.7
C[C@H](CO)N1C[C@H](C)[C@@H](CN(C)S(=O)(=O)c2ccc(Oc3ccccc3)nc2)OCc2cnnn2CCCC1=O	none
CCc1ccc(NC(=O)CC(NCc2ccccc2)C(=O)O)cc1 (stereo unspecified)	none
COc1ccccc1N=C(NO)C(=Nc1ccccc1OC)NO	none
C[C@@H]1CN([C@H](C)CO)C(=O)Cc2cc(NS(=O)(=O)c3ccc(F)cc3)ccc2O[C@H]1CN(C)Cc1ccc(C(F)(F)F)cc1	ROS inducer 207
Cc1ccc(CN(C)C[C@@H]2OCc3cnnn3CCCC(=O)N([C@@H](C)CO)C[C@@H]2C)cc1	none
COc1ccc(NC(=O)Nc2ccc3c(c2)C(=O)N([C@H](C)CO)C[C@H](C)[C@@H](CN(C)C(=O)C2CCCCC2)OCCCC[C@@H](C)O3)cc1	ROS inducer 114
Cc1cc(C(=O)Nc2cccc3c2O[C@@H](CN(C)Cc2ccc(Oc4ccccc4)cc2)[C@@H](C)CN([C@@H](C)CO)C3=O)n(C)n1	none
CCCN(C(=O)Cn1ncc2c1-c1ccccc1OC2)c1ccc(Cl)c(Cl)c1	none
Cc1noc(C)c1S(=O)(=O)Nc1cccc2c1O[C@@H](CN(C)Cc1ccc(-c3ccccc3)cc1)[C@@H](C)CN([C@@H](C)CO)C2=O	none
CSc1nsc(SCc2ccc(C(=O)Nc3ccc(Cl)cc3)cc2)n1	none
CC(C)C(NC(=O)c1ccc(CN2CCN(c3ccccc3)CC2)cc1)C(C)C	none
CC(=O)Nc1nonc1-c1nc2ccccc2n1Cc1ccccc1Br	none
C[C@@H]1CN([C@@H](C)CO)C(=O)Cc2cc(NS(=O)(=O)c3ccc(F)cc3)ccc2O[C@@H]1CN(C)Cc1ccc(C(F)(F)F)cc1	none
CN(C)C(=S)Nc1ccccc1	none
CSC(=NC1CCCCC1)Nc1cc(-c2ccccc2)[nH]n1	none
CC(C)CCNC(=O)c1ccc2c(c1)N(Cc1ccccc1)CCS2	none
Cc1cc(C(=O)Nc2cccc3c2O[C@H](CN(C)Cc2ccc(Oc4ccccc4)cc2)[C@@H](C)CN([C@@H](C)CO)C3=O)n(C)n1	ROS inducer 123.6
O=C1C(=O)N(CCCn2ccnc2)C(c2cccc(Br)c2)C1C(=O)c1ccccc1 (stereo unspecified)	none
Cc1cc(Oc2ccnc3cc(Cl)ccc23)ccc1Cl	none
C[C@@H]1CN([C@@H](C)CO)C(=O)CCCn2nncc2CO[C@H]1CN(C)C(=O)Nc1ccc(N2CCCCC2)cc1	none
COc1ccc(NC(=O)COc2ccc(C)cc2)cc1	none
O=C(Nc1ccc(-c2nc3ccccc3[nH]2)cc1)c1ccc(-c2ccccc2)cc1	none
COc1ccc(S(=O)(=O)Nc2cccc3c2O[C@H](CN(C)Cc2ccc(Cl)c(Cl)c2)[C@H](C)CN([C@@H](C)CO)C3=O)cc1	ROS inducer 84
C[C@@H]1CCCCO[C@@H](CN(C)C(=O)C2CCCCC2)[C@@H](C)CN([C@H](C)CO)C(=O)c2cc(NC(=O)Nc3ccccc3)ccc2O1	none
CCOC(=O)c1ccc(NC(=O)C2C(=O)N(C)C3(C)CC2c2ccccc2O3)cc1 (stereo unspecified)	none
CC12CCC(c3nnc(SCC(=O)Nc4cccc(C(F)(F)F)c4)nc31)C2(C)C (stereo unspecified)	none
Cc1ccc(S(=O)(=O)Nc2cccc3c2O[C@@H](CN(C)Cc2ccc(Oc4ccccc4)cc2)[C@@H](C)CN([C@H](C)CO)C3=O)cc1	none
CC(C)c1ccc(S(=O)(=O)N2CCOCC2)cc1	none
Cc1cc(-c2nnc(-c3ccc(Cl)cc3)o2)no1	none
CCc1ccc(NS(=O)(=O)c2ccc3[nH]c(=O)ccc3c2)cc1	none
C[C@@H]1CN([C@@H](C)CO)C(=O)CCCn2nncc2CO[C@@H]1CN(C)Cc1ccc(-c2ccccc2)cc1	ROS inducer 90.9
C[C@@H]1CN([C@@H](C)CO)C(=O)Cc2cc(NS(=O)(=O)c3ccc(Cl)cc3)ccc2O[C@@H]1CN(C)Cc1ccc(C(F)(F)F)cc1	none
C[C@H]1CN([C@@H](C)CO)C(=O)CCCn2nncc2CO[C@H]1CN(C)Cc1ccc(-c2ccccc2)cc1	none
Cn1c(-c2nonc2NC(=O)c2ccccc2Br)nc2ccccc21	ROS inducer 102
CCC1=NC(C(F)(F)F)(C(F)(F)F)C2=C(CC(C)(C)CC2=O)N1Cc1ccccc1	ROS inducer 120
Cc1ccccc1NC(=O)c1cnn2c(C(F)(F)F)cc(-c3ccco3)nc12	none
COc1cccc(NC(=O)N(C)C[C@H]2OCc3cn(nn3)CCCC(=O)N([C@H](C)CO)C[C@@H]2C)c1	none
C[C@H](CO)N1C[C@H](C)[C@H](CN(C)C(=O)Nc2ccc3c(c2)OCO3)Oc2ccc(NS(C)(=O)=O)cc2CC1=O	ROS inducer 122.7
CC1(C)CC(=O)C2=C(C1)N(CCc1ccccc1)C(=O)C2(NC(=O)c1cccnc1)C(F)(F)F (stereo unspecified)	none
COc1ccc(NC(=O)Nc2ccc3c(c2)C(=O)N([C@H](C)CO)C[C@H](C)[C@@H](CN(C)Cc2ccc(C(=O)O)cc2)OCCCC[C@@H](C)O3)cc1	none
CC1CCN(c2nnc(NC(=O)c3cc(-c4ccc(Br)cc4)on3)s2)CC1	none
O=C1CSc2cc(S(=O)(=O)N3CCN(c4ccccc4)CC3)ccc2N1	none
O=C(NC(=O)N1CCCCC1)c1ccc(-c2csnn2)cc1	none
C=C1C(=O)O[C@H]2[C@H]1C[C@H](OC(=O)/C(C)=C\C)/C(C)=C\CC[C@@]1(C)O[C@@H]21	ROS inducer 139
Cc1ccc(-n2ncc3c2ncn2nc(Cc4ccccc4)nc32)cc1	none
FC(F)(F)c1cc(-c2ccccc2)nc2c(-c3ccccc3)cnn12	none
COc1cccc(NC(=O)N(C)C[C@H]2OCc3cn(nn3)CCCC(=O)N([C@H](C)CO)C[C@H]2C)c1	none
COc1cccc(CN(C)C[C@H]2OCc3cnnn3CCCC(=O)N([C@@H](C)CO)C[C@H]2C)c1	ROS inducer 124.6
CC(C)CCNC(=O)c1cnn2c(C(F)(F)F)cc(-c3ccco3)nc12	ROS inducer 119
C[C@@H]1CN([C@@H](C)CO)C(=O)c2cccc(NS(=O)(=O)c3cccs3)c2O[C@@H]1CN(C)Cc1ccc(-c2ccccc2)cc1	none
